Source: PubChem
Only some compounds are listed: those with a hit (about 5.9% of all), similar ones and a draw of the others.
FXN GAA850 act: increases GAA850 frataxin promoter reporter activity; hit rate 0.56% among 360,000; activation, % at 6 µM; HEK293 lucGAA850 FXN promoter luciferase reporter, 24 h; percent of 10 µM SAHA response;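 active = activation above the average of all compounds screened plus 3 SD, cutoff fixed separately per campaign, cut at about 7.5% in these data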;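 note: 0% = DMSO wells and 100% = 10 µM SAHA wells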
AHR act: human AHR activation. P35869. AHR-responsive luciferase reporter cells, luminescence. activation, % at 5 µM. hit rate 2.5% among 320,000. AID 2796; in the data active = activation above about 47%;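 note: 0% = vehicle wells and 100% = reference agonist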
Target sequence (P35869 whole entry, looked up): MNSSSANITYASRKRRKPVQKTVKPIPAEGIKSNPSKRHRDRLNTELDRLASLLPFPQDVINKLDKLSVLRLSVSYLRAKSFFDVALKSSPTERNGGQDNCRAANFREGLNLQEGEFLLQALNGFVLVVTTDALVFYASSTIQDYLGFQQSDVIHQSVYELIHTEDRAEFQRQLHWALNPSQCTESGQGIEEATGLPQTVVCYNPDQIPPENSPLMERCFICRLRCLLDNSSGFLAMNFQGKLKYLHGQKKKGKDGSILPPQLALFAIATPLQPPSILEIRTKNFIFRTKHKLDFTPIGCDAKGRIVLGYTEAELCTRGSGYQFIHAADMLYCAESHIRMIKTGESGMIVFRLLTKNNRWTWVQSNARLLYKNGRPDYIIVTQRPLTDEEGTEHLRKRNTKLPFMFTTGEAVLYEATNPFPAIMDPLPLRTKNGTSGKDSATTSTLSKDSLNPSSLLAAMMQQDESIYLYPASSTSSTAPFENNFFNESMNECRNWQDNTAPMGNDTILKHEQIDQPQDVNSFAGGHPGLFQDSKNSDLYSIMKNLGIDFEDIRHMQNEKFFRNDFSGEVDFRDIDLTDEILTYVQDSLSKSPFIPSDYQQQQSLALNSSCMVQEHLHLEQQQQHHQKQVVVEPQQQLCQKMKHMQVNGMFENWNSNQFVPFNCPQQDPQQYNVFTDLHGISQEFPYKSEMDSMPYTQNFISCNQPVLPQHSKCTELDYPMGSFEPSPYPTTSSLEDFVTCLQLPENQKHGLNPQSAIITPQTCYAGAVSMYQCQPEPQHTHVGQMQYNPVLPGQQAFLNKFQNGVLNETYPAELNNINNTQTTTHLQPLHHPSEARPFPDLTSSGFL
HSF1 inh: HSF1 inhibition | hit rate 0.77% among 300,000 | activity change, negative = inhibition, % at 7.5 µM (by protocol) | NIH3T3-HGL HSE-luciferase, MG132-induced, luminescence 8 h; active compounds read low;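 active = more than half of replicate wells show activity change below -50%, luminescence cut by over half; inconclusive = some wells, but at most half, below -50%; inactive = no replicate well below -50%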;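 note: luciferase reports HSF-1 transcriptional activity via heat shock element; 0% = median of DMSO wells and -100% = zero luminescence signal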
HSF1 activator: increases HSF-1 driven luciferase reporter signal; hit rate 1.7% among 300,000; activation, % at 9 µM; AID 504408; NIH3T3-HGL HSF-1 luciferase reporter, MG132, 8 h; 100% = twice DMSO control signal;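 active = mean replicate activation of at least 50% with a set share of replicates each reaching 50%; inconclusive = only one of those two conditions met; inactive = mean below 50% and too few replicates reaching it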;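 note: 0% = median of the neutral control wells and 100% = twice that signal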
NR0B1 inh: inhibitors of human orphan nuclear receptor DAX1 (NR0B1); P51843; HEK293 Gal4-DAX1 luciferase reporter, luminescence; inhibition, % at 6.75 µM; hit rate 0.99% among 340,000; AID 504766;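 active = inhibition above the mean over all tested compounds plus 3 SD, cut at about 4.2% in these data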;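 note: 0% = DAX1-transfected cells with DMSO and 100% = empty-vector control cells with DMSO; inhibition shows as a rise in luminescence from relieved DAX1 repression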
HSP90 refold inh: blocks HSP90-mediated luciferase refolding in reticulocyte lysate; AID 1789; hit rate 0.91% among 290,000; inhibition, % at 5.6 µM; Rabbit reticulocyte lysate, luciferase refolding luminescence, 3 h;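 active = inhibition above the screen-wide mean plus 3 SD, computed separately per campaign, cut at about 16% in these data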;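 note: 0% = DMSO wells and 100% = 60 µM geldanamycin wells; inhibitors lower the luminescence because luciferase stays unfolded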
GAA30 counter: GAA30 FXN promoter activation counter-screen | shares compounds with FXN GAA850 act | HEK293 lucGAA30 FXN promoter luciferase, 24 h; DMSO = 0%, 5 µM ipriflavone = 100% | activation, % at 6 µM | hit rate 66% among 1,900 | AID 588350;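 active = mean activation above the mean of solvent-only control wells plus 3 SD, cut at about 22% in these data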;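 note: counterscreen of GAA850 promoter hits where activity marks nonselective or luminescence artifacts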
GAA850 confirm: GAA850 FXN promoter activation confirmation; shares compounds with FXN GAA850 act; HEK293 lucGAA850 FXN promoter luciferase reporter, 24 h; 100% = activation by SAHA; activation, % at 6 µM; hit rate 86% among 1,900; AID 588351;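 active = mean activation above a set limit taken from the primary screen, cut at about 8% in these data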;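 note: 0% = DMSO wells and 100% = 10 µM SAHA wells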
The depositor's hits bear a star; u = inconclusive; x = not tested or not shown.

SMILES | FXN GAA850 act | AHR act | HSF1 inh | HSF1 activator | NR0B1 inh | HSP90 refold inh | GAA30 counter | GAA850 confirm
CCCCOc1ccc(C(=O)NCC2(c3ccc(OC)cc3)CCOCC2)cc1 | 16* | 1 | -6 | -2 | -2 | 1 | 13 | 6
CCc1ccc(/C=N/Nc2ncnc3nc[nH]c23)cc1 | 11* | 45 | 5 | 30 | 0 | 4 | 132* | 54*
CC1CC(C)CN(C(=O)c2cc3cc(Br)cc(Br)c3o2)C1 (stereo not given) | 10* | -5 | 34 | 67* | 0 | -10 | 62* | 26*
CCN(CC(=O)N1CCC(C(N)=O)CC1)S(=O)(=O)c1cc(Cl)ccc1Cl | 1 | x | x | x | 0 | x | x | x
O=C(N/N=C\c1c(O)ccc2ccccc12)c1ccc(O)cc1 | -2 | 24 | 31 | 42 | 2 | -4 | x | x
COc1ccc(/C=C/C(=O)NC(C)CCc2ccccc2)cc1OC (stereo not given) | 2 | 11 | -44 | -56 | 1 | 0 | x | x
Cc1ccccc1NC(=O)COC(=O)COc1ccc2ccc(=O)oc2c1 | 0 | x | x | x | 0 | x | x | x
Cc1ccsc1/C=N/NC(=O)CO | 2 | 2 | -7 | 6 | 2 | 3 | x | x
N#Cc1nc(-c2ccccc2Cl)oc1N1CCCCC1 | 8.7* | 27 | 17 | 3 | 0 | 0 | 56* | 26*
CN(C(=S)NC1CCCCC1)C1(c2ccccc2Cl)CCCCC1=O (stereo not given) | 8.8* | -2 | 6 | 3 | 2 | -2 | 13 | 9.2*
COc1cccc(C(=O)/C=C/Nc2cc(C)ccc2O)c1 | 11* | 6 | 5 | -17 | 1 | 7 | 47* | 33*
COc1cccc(/C=C/C(=O)c2ccc3c(c2)OCCO3)c1OC | 7.9* | 7 | 30 | 23 | 0 | 1 | 98* | 39*
CCN1C(=O)[C@H]2[C@@H](c3ccc(C)cc3)N3C(=O)N(c4cccc(Br)c4)C(=O)[C@@]3(CC(C)C)[C@H]2C1=O | 16* | 1 | 4 | 0 | 0 | x | 22* | 11*
COC(=O)c1ccccc1N(C)S(=O)(=O)c1cc2c3c(c1)CCC(=O)N3CCC2 | 1 | 0 | -2 | 2 | -1 | x | x | x
COc1cc2c3c(cccc3c1)C(=O)N(CCN1CCCC1)C2=O | 27* | x | x | x | 8.7* | x | -29 | 131*
COc1ccc(NC(=O)C2C(=O)NC3(C)CC2c2ccccc2O3)cc1 (stereo not given) | 13* | 0 | -4 | 10 | 1 | -4 | 21 | 7
Cc1ccc2nc(C(F)(F)F)c(C#N)c(N)c2c1 | 40* | 11 | -14 | -12 | -1 | 3 | 79* | 77*
c1coc(C2=NCCc3ccccc32)c1 | 2 | -1 | -7 | 5 | 0 | 1 | x | x
COc1ccc2c(c1)CCc1c(C(=O)N3CCCCCC3)noc1-2 | 6 | -9 | 14 | 28 | 3 | 0 | x | x
Cc1ccc(S(=O)c2snnc2C)cc1 (stereo not given) | 1 | 0 | -3 | -16 | 2 | 4 | x | x
Cc1nn(-c2ccccc2)c(C)c1NC(=O)COC(=O)Cc1cccc(C(F)(F)F)c1 | -1 | -1 | -2 | -7 | 0 | x | x | x
O=C(Nc1ccc(Br)cn1)c1cccc(-c2cc3ccccc3oc2=O)c1 | 9.4* | 22 | 24 | 31 | -1 | -1 | 118* | 33*
CC1=CC(=C2C(=O)c3ccccc3C2=O)C=C(C)N1C | 8.2* | 15 | 14 | 23 | 2 | -1 | 111* | 34*
Cc1nc(Nc2ccccc2Cl)sc1C(=O)Nc1ccccc1 | 16* | -3 | 3 | 11 | 0 | 2 | 67* | 21*
CCCn1c(SCc2ccc(Cl)cc2)nc2c1c(=O)[nH]c(=O)n2C | 9.3* | -4 | 13 | 22 | 0 | 1 | 10 | 15*
SMILES | FXN GAA850 act | AHR act | HSF1 inh | HSF1 activator | NR0B1 inh | HSP90 refold inh | GAA30 counter | GAA850 confirm
CCNc1nc(N)nc(Oc2ccc(OCCOc3ccc(Cl)cc3Cl)nn2)n1 | 13* | -1 | 8 | 27 | 0 | 1 | 16 | 8.6*
COc1ccccc1Nc1nc(Cl)c(C=O)s1 | 11* | 3 | -3 | 10 | 0 | 0 | 53* | 47*
Fc1ccc(Cn2cccc2C2=NC(c3ccccc3)CO2)cc1 (stereo not given) | 4 | -2 | -2 | -11 | 0 | -2 | x | x
CSc1ncnc2c1ncn2CCCN[C@H](C)c1cccc2ccccc12 | 9.6* | x | x | x | 3 | x | 19 | 9.8*
COC(=O)c1nc2cc3c(cc2c(C)c1C(=O)OC)OCO3 | -2 | 1 | 3 | -4 | 0 | 0 | x | x
CCC(=O)N1CCC1(C)C(=O)Nc1cccc(OC)c1 (stereo not given) | -3 | x | x | x | x | x | x | x
O=C(Nc1ccc(OC(F)(F)F)cc1)C1CC(=O)N(Cc2ccco2)C1 (stereo not given) | 0 | 1 | x | x | 2 | x | x | x
O=C1[C@H]2[C@@H](c3ccc(F)cc3)N3C(=O)N(c4cccc(F)c4)C(=O)[C@@]3(Cc3ccccc3)[C@H]2C(=O)N1C1CCCCC1 | 11* | 1 | 4 | 2 | 0 | x | 28* | 14*
CCN1C(=O)[C@H]2[C@@H](c3ccccc3)N3C(=O)N(c4cccc(F)c4)C(=O)[C@@]3(CC(C)C)[C@H]2C1=O | 8.8* | 0 | 3 | -7 | 1 | 0 | 25* | 7
Cc1ccc(-c2nnc(N3CCOCC3)c3ccccc23)cc1S(=O)(=O)N(C)C | 2 | x | -7 | 1 | 1 | 1 | x | x
O=C(C=Cc1ccccc1)CC(c1ccccc1)N1CCOCC1 (stereo not given) | 7.8* | x | x | x | 0 | x | 36* | 40*
COc1ccc(C(O)c2ncc(-c3ccccc3C)[nH]2)cc1F (stereo not given) | 0 | x | x | x | x | x | x | x
COc1ccc(C(=O)C(C)N(C(=O)c2ccc(Cl)cc2Cl)N2C(=O)C3C4C=CC(C4)C3C2=O)cc1 (stereo not given) | 7.8* | -1 | 5 | 7 | -1 | -1 | 25* | 14*
CCOC(=O)c1ccc(NC(=O)c2ccccc2)cc1 | 8.0* | 1 | 16 | 21 | 1 | 5 | 79* | 33*
Cc1ccc(-c2nn3c(C)nnc3s2)cc1NC(=O)c1ccco1 | 14* | 34 | 3 | 13 | 1 | 2 | 26* | 6
Nc1ccc(-c2nc3ncccc3o2)c(Cl)c1 | 8.7* | 2 | 16 | 25 | 5.6* | 2 | 108* | 41*
O=C(CN1CCCC1)Nc1ccc(OC(F)(F)F)cc1 | 1 | 6 | 0 | 2 | 2 | -2 | x | x
